# Results as given in PubChem BioAssay (NCATS).
# Inconclusive results are not listed. The source holds several records for some structures; these can differ, active in one and inactive in another. Values without a mark were called inactive. Active and inactive are the calls of the source. Calls come from the whole dose curve; as a rule, active = well fitted curve in the direction sought with a large enough effect; inconclusive = small, poorly fitted or top-dose-only effect, or another doubt; inactive = no such curve, though single readings can be large; an effect the other way counts as inactive or inconclusive.
# Tests used:
# [1] = Viability qHTS for spleen associated tyrosine kinase inhibitor (SYKi) drug resistant MV4-11 cells (AID 1963824); settings: SYKi-resistant MV4-11 viability, CellTiter-Glo, 72 h; series mostly up to 45 µM; note: nearly all actives have a fitted effect of over 35% in size; note: potency is the fitted concentration of half-maximal effect
# In short: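 CellTiter-Glo luminescence, read 10 min after reagent addition, reports viability after a 72 hr compound exposure. Cells are an MV4-11 line made resistant to SYK inhibition, seeded at 500 per well onto compound-containing plates.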
# [2] = Quantitative highthroughput screen to assess conditional lethalithy of NOMO1 cells grown in RPMI1640 with untreated serum (RPMI+s) (AID 1963876); settings: NOMO1 AML cells in RPMI+serum, CellTiter-Glo viability, 48 h; series mostly up to 45.8 µM; note: nearly all actives have a fitted effect of over 35% in size; note: potency is the fitted concentration of half-maximal effect;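 for Viability: 100% = DMSO wells and 0% = empty wells without cells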
# In short: (§1)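 Each medium arm—HPLM with 10% dialyzed FBS, or RPMI1640 with 5 mM glucose and 10% untreated or dialyzed FBS—was screened against an 11-point, 3-fold compound titration for 48 h at 37 °C, with CellTiter-Glo luminescence as endpoint.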
# [3] = Quantitative highthroughput screen to assess conditional lethalithy of NOMO1 cells grown in RPMI1640 with dialyzed fetal bovine serum (RPMI+ds) (AID 1963877); settings: NOMO1 in RPMI+dialyzed FBS viability, ATP luminescence, 48 h; series mostly up to 45.8 µM; note: nearly all actives have a fitted effect of over 30% in size; note: potency is the fitted concentration of half-maximal effect;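 for Viability: 100% = DMSO control wells and 0% = empty wells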
# In short: as §1
# [4] = Quantitative highthroughput screen to assess conditional lethalithy of NOMO1 cells grown in Human Plasma-Like Medium with dialyzed fetal bovine serum (HPLM+ds) (AID 1963878); settings: NOMO1 AML cells in HPLM+ds, CellTiter-Glo viability, 48 h; series mostly up to 45.8 µM; note: nearly all actives have a fitted effect of over 35% in size; note: potency is the fitted concentration of half-maximal effect;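 for Viability: 100% = DMSO wells and 0% = empty wells on each plate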
# In short: as §1
# [5] = Quantitative highthroughput screen to assess conditional lethalithy of P12 Ichikawa cells grown in Human Plasma-Like Medium with dialyzed fetal bovine serum (HPLM+ds) (AID 1963879); settings: ATP luminescence, 48 h; Potency: viability; series mostly up to 45.8 µM; note: nearly all actives have a fitted effect of over 35% in size; note: potency is the fitted concentration of half-maximal effect
# In short: as §1
# [6] = Quantitative highthroughput screen to assess conditional lethalithy of P12 Ichikawa cells grown in RPMI1640 with dialyzed fetal bovine serum (RPMI+ds) (AID 1963880); settings: ATP luminescence, 48 h; Potency: P12-Ichikawa viability; series mostly up to 45.8 µM; note: nearly all actives have a fitted effect of over 35% in size; note: potency is the fitted concentration of half-maximal effect;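 for Viability: 100% = DMSO wells and 0% = empty wells on each plate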
# In short: as §1
# [7] = Quantitative highthroughput screen to assess conditional lethalithy of P12 Ichikawa cells grown in RPMI1640 with untreated serum (RPMI+s) (AID 1963881); settings: ATP luminescence, 48 h; Potency: viability; series mostly up to 45.8 µM; note: nearly all actives have a fitted effect of over 35% in size; note: potency is the fitted concentration of half-maximal effect;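 for Viability: 100% = DMSO wells and 0% = empty wells without cells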
# In short: as §1
# [8] = Quantitative highthroughput screen to assess conditional lethalithy of SEM cells grown in Human Plasma-Like Medium with dialyzed fetal bovine serum (HPLM+ds) (AID 1963882); settings: SEM B-ALL cells in HPLM+ds, CellTiter-Glo viability, 48 h; series mostly up to 45.8 µM; note: nearly all actives have a fitted effect of over 35% in size; note: potency is the fitted concentration of half-maximal effect
# In short: as §1
# [9] = Quantitative highthroughput screen to assess conditional lethalithy of SEM cells grown in RPMI1640 with unreated serum (RPMI+s) (AID 1963883); settings: SEM B-ALL cells, CellTiter-Glo viability, 48 h; series mostly up to 45.8 µM; note: nearly all actives have a fitted effect of over 35% in size; note: potency is the fitted concentration of half-maximal effect;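 for Viability: 100% = DMSO wells and 0% = empty wells without cells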
# In short: as §1
# [10] = Cellular viability qHTS for adrenocortical cancer (ACC) cell line SW-13 (AID 1963989); settings: SW-13 ACC cells viability, CellTiter-Glo, 48 h; activity (max response): stronger effect = lower value;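 note: cells grown in serum-free medium with ITS supplement; % is set by controls: 0 for no effect and ±100 for the full control effect; nearly all actives have a fitted effect of over 65% in size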
# In short: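 Here, serum-free SW-13 cultures were dosed up to 46 uM. Following 48 h, ATP-dependent luminescence (CellTiter-Glo) reported viable cells, and logistic modeling produced IC50 values.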
# [11] = Cellular viability qHTS for adrenocortical cancer (ACC) cell line NCI-H295R (AID 1963990); settings: CellTiter-Glo ATP luminescence, 48 h; series mostly up to 46.1 µM;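 note: 0% = DMSO only wells and -100% = full killing with cytotoxic reference compound; nearly all actives have a fitted effect of over 60% in size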
# In short: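 Viability of NCI-H295R after 48 h of treatment (final up to 46 uM) measured through cellular ATP luminescence.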
smiles,measurement,setting,value
CCC(=O)O[C@]1(C(=O)CCl)[C@@H](C)C[C@H]2[C@@H]3C[C@H](F)C4=CC(=O)C=C[C@]4(C)[C@@]3(F)[C@@H](O)C[C@@]21C,Potency,[1],18.4 µM (active)
Cn1c(CNc2ccc(C(=N)N)cc2)nc2cc(C(=O)N(CCC(=O)O)c3ccccn3)ccc21,Potency,[1],4.11 µM (active)
same,"viability, % of control",[1],94.3% [at 0.588 µM]
same,Potency,[2],inactive
same,Potency,[3],inactive
same,Potency,[4],inactive
same,Potency,[5],inactive
same,Potency,[6],inactive
same,Potency,[7],inactive
same,Potency,[8],inactive
same,Potency,[9],inactive
same,activity (max response),[10],9.7%
same,"activity change, negative = viability loss",[11],15.5% [at 0.587 µM]
Cc1cc(F)c(Nc2ncnc3cc(OCc4ccccc4)ccc23)cc1O,Potency,[1],14.6 µM (active)
C=C1C(=O)O[C@@H]2CC(C)=C([C@@H](C)CCCO)[C@@H](OC(=O)C(C)C)[C@H]12,Potency,[1],4.04 µM (active)
N[C@H]1Cc2ccccc2N(O)C1=O,Potency,[1],inactive
CCOc1ccc(-n2c(C(C)N(Cc3cccnc3)C(=O)Cc3ccc(F)c(C(F)(F)F)c3)nc3ncccc3c2=O)cc1 (stereo unspecified),Potency,[1],16.4 µM (active)
COC(=O)C1=CO[C@@H](O[C@@H]2O[C@H](CO)[C@@H](O)[C@H](O)[C@H]2O)[C@@H]2[C@@H](C)[C@@H](O)C(O)[C@H]12 (stereo partly specified),Potency,[1],inactive
Fc1ccc2c(CCNCc3cccc(OCC(F)(F)C(F)F)c3)c[nH]c2c1,Potency,[1],16.4 µM (active)
O=C1c2ccc(Nc3ccc(F)cc3F)cc2CCc2ccc(OCC(O)CO)cc21 (stereo unspecified),Potency,[1],9.2 µM (active)
COc1ncc(Nc2ncc([C@@H](C)N3CCN(S(C)(=O)=O)CC3)cc2-c2nc(C)nc(N)n2)cc1F,Potency,[1],inactive
C[C@@H](Oc1cc(-n2cnc3ccc(OC4CCN(C)CC4)cc32)sc1C(N)=O)c1ccccc1C(F)(F)F,Potency,[1],0.0092 µM (active)
O=C(Nc1cc2cc[nH]c2cn1)c1ccccc1,Potency,[1],9.2 µM (active)
same,Potency,[2],5.9 µM (active)
same,Potency,[3],13.2 µM (active)
same,Potency,[4],3.32 µM (active)
same,Potency,[5],2.96 µM (active)
same,Potency,[6],5.9 µM (active)
same,Potency,[7],14.8 µM (active)
same,Potency,[8],3.72 µM (active)
same,Potency,[9],2.96 µM (active)
